From PubChem BioAssay

Test: basal CRE-LacZ reporter activity in PC12 – cell-based, unstimulated, primary screen (AID 1145)
Settings: no forskolin, luminescence, 4.5 h, higher = more signal, called active from +8 up or from −8 down

z-score, inactive:
O=C1O[C@@H](c2ccccc2)[C@@H](c2ccccc2)N2[C@@H](c3ccccc3OCCO)[C@]3(C(=O)Nc4ccc(C#CC5=CCCCC5)cc43)[C@@H](C(=O)N3CCCCCCC3)[C@H]12 -0.203
CCOC(=O)[C@H]1C/C=C/C[C@H](C(=O)OCC)C(=O)O[C@H]2[C@@H](OC)O[C@H](CO)[C@@H](OC(=O)c3c(OC)cccc3OC)[C@@H]2OC1=O 0.0816
CCC(CC)C(O)C1C=CC2C(=O)NC(=O)C2N1Nc1ccc(Cl)cc1Cl (centres undefined) 0.243
CCOC(=O)C[C@H]1[C@H](OC(=O)c2ccc(C(=O)c3ccccc3)cc2)[C@@H](NC(=O)c2ccc3ccccc3c2)c2cc(OCCCO)ccc2N1C(=O)Cc1ccc(OC)cc1 -0.635
COC(=O)[C@@]1(CCC(=O)OC(C)(C)C)N=C(c2ccc(OCCCO)cc2)O[C@H]1c1ccccc1N=[N+]=[N-] 2.68
COC(=O)[C@@]1(Cc2ccc(OC)cc2)[C@H]2c3cc(C(=O)N(C)C)n(Cc4ccccn4)c3C[C@H]2CN1C(=O)c1ccccc1 1.16
CCCC[C@@H]1C[C@H]1[C@@H](NC(=O)c1ccccc1)c1ccc(C(=O)OC)cc1 0.576
CCCCCCc1nc(-c2ccc(OC)nc2)cc2c1[Si](C(C)C)(C(C)C)O[C@H]2c1ccccc1 0.773
COC(=O)C(CC#Cc1ccc2c(c1)[C@]1(C(=O)N2)[C@H](C(=O)Nc2nc3ccccc3s2)[C@H]2C(=O)O[C@H](c3ccccc3)[C@H](c3ccccc3)N2[C@@H]1c1ccccc1OCCO)C(=O)OC 0.389
